Assay outcomes deposited in PubChem by National Center for Advancing Translational Sciences (NCATS).
In the library only some 7.5% were active in any assay of this set; here they are far more common.
Vaccinia Venus – inhibitors of vaccinia virus (Venus reporter); Vaccinia virus Venus reporter expression, fluorescence; Potency, µM (top dose mostly 36.5 µM), without a hit: at the top dose activity change, negative = inhibition, most hits filed as inhibitors; actives 0.46% (n = 330,000); calls by dose curve; tested in A549 cells; further: potency means the concentration at half of the fitted maximal effect; nearly all actives have a fitted effect of over 30% in size
FBPA Giardia inh – blocks Giardia fructose-bisphosphate aldolase activity; A8B2U2; purified Giardia FBPA; Potency, µM (series often up to 59.6 µM), for inactives: at the top dose activity, negative = inhibition, usual class: inhibitors; actives 0.71% (n = 290,000); AID 2451; further: potency means the concentration at half of the fitted maximal effect; nearly all actives have a fitted effect of over 55% in size
Target sequence (A8B2U2 whole entry, looked up): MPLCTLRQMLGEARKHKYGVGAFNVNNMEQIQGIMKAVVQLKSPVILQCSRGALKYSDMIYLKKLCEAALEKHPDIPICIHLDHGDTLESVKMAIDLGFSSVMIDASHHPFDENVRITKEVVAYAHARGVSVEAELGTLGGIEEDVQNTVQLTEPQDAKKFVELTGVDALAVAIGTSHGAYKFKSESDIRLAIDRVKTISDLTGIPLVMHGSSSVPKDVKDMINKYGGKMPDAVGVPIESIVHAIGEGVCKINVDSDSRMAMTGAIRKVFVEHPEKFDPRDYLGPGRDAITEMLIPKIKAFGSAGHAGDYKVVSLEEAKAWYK
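Giardia FBPA (40 nM reagent) was preincubated 10 min at RT with compound (up to 57.5 uM final), then substrate plus GAPDH/TPI/NAD/arsenate coupling system with diaphorase/resazurin was added; resorufin fluorescence (525/598 nm) was read after 20 min.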
FMDV antiviral – foot and mouth disease virus antiviral activity; FMDV antiviral cell-based qHTS; Potency, µM (titrated, usually from 57.9 µM), inactives show at the top dose activity change, negative = inhibition, hits mostly inhibitors; actives 1.2% (n = 410,000); calls by dose curve; tested in HEK293T cells; further: read-out not given here; potency means the concentration at half of the fitted maximal effect; nearly all actives have a fitted effect of over 45% in size
HCV inhibitor – inhibitors of hepatitis C virus infection | Potency, µM (highest dose often 41.8 µM), without a hit: at the top dose activity change, negative = inhibition, most hits filed as inhibitors | actives 3.4% (n = 340,000) | AID 651820 | Huh7.5.1 HCVcc-Cre infection, luciferase reporter, 44 h; further: potency means the concentration at half of the fitted maximal effect
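After 44 h co-culture of compound, cells and HCVcc-Cre (~0.5 moi), substrate is added for 15 min at room temperature and luciferase measured over 15 sec. Cells were seeded at 1,000/well and pre-cultured 4 h.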
Vaccinia mCherry – inhibitors of vaccinia virus infection (mCherry reporter signal) | Vaccinia virus mCherry reporter infection, fluorescence | Potency, µM (top dose mostly 36.5 µM), inactives show top-dose activity change, negative = inhibition, usual class: inhibitors | actives 0.63% (n = 310,000) | AID 720579; calls by dose curve; tested in A549 cells; further: potency means the concentration at half of the fitted maximal effect; nearly all actives have a fitted effect of over 35% in size
HCMV antiviral – blocks human cytomegalovirus replication | actives 4.5% (n = 410,000) | activity change, negative = inhibition, % at 57.5 µM | HFF cells, HCMV-luciferase reporter, 72 h; stronger effect = lower value; in the data active means activity change below about -60%; inconclusive means no clear call, values can overlap the other calls; inactive means above about -39%
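Human foreskin fibroblasts infected with luciferase-reporter HCMV at MOI 1 PFU/cell, compounds at two doses. Luciferase measured 72 h post infection; normalized to buffer-only basal and Salinomycin (10uM) controls.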
Starred values were filed as active, the others as inactive; i = inactive; ? = inconclusive; . = no result shown; ! = not active in a repeat; [ ] = remark or other dose. Unless noted, the call rests on the fitted dose curve; in most records, active means well fitted curve in the direction sought with a large enough effect; inconclusive means small, poorly fitted or top-dose-only effect, or another doubt; inactive means no such curve, though single readings can be large; an effect the other way counts as inactive or inconclusive. On the % scale 0 is the no-effect control and ±100 the full control effect.

SMILES	Vaccinia Venus	FBPA Giardia inh	FMDV antiviral	HCV inhibitor	Vaccinia mCherry	HCMV antiviral
COc1cccc(NC(=O)c2ccc(CN3CCN(c4ccccc4)CC3)cc2)c1	.	-5.6%	?	14.1µM*	.	-67.3*
CCCN(CCC)CCCNC(=O)c1cn(CC)c2ccc(S(=O)(=O)N3CCc4ccccc4C3)cc2c1=O	?	-0.2%	-9.8%	?	?	-82.0*!
OCCC1CN(Cc2cn[nH]c2C2CCCCC2)CCN1C1CCCCC1 (stereo not drawn)	4.3%	2.1%	-11.9%	9.9%	7.8%	-37.1
O=C(CSc1nnc(-c2ccccc2)o1)c1nnc(-c2ccccc2)o1	-26.1%	-14.3%	-9.6%	-24.9%	.	63.2
Cc1ccc2c(c1)[C@H]1[C@H](CO2)[C@H](c2ccccc2)[C@]2(C)C(=O)Nc3cc(F)c(F)cc3C(=O)N12	?	.	?	?	-19.0%	-69.9*
Cc1no[n+]([O-])c1COc1ccc(/C=N/n2nnnc2N)cc1	?	-2.7%	-14.6%	-17.8%	14.1µM*	-14.0
CC(=O)CC(=O)O[C@@H]1C=C[C@H](NC(=O)OC(C)(C)C)C1	.	.	.	.	.	15.7
CN(CC(=O)Nc1ccc(Cl)cc1)CC(=O)Nc1cccc(Br)c1	-11.2%	-0.7%	-23.7%	1.3%	-5.4%	12.9
COc1ccc(NC(=O)c2ccc3c(c2)nnn3C2CCCC2)cc1Cl	-16.2%	.	-11.0%	.	-9.8%	-23.6
Nc1ccc(C2(c3ccc(N)cc3)C(=O)Nc3ccccc32)cc1	0.0%	?	.	1.2%	i	-62.2*
Cc1ccc(C(=O)CSC2=C(C#N)C(c3ccco3)C3=C(CCCC3=O)N2)cc1 (stereo not drawn)	.	-4.7%	0.0%	25.1µM*	.	-26.1
Cc1ccccc1NC(=O)c1ccc(S(=O)(=O)N(C)C)cc1	-15.5%	-3.2%	-11.3%	0.9%	-1.7%	55.8
CC(=O)Nc1sc(N/N=C/c2ccccc2F)nc1-c1ccc(C)cc1	.	-8.7%	74.1%	12.6µM*	.	-1.1
COc1ccc(NC(=O)CSC2=Nc3ccccc3C3=NC(CCC(=O)NCc4ccc(F)cc4)C(=O)N23)cc1Cl (stereo not drawn)	-2.7%	.	-15.9%	.	-8.6%	-15.0
O=S(=O)(c1ccc(-c2ccon2)s1)N1CCN(c2ccncc2)CC1	-0.3%[7.34 µM]	14.2%	2.9%	-10.0%	-24.2%[7.34 µM]	.
CC(=C/c1ccccc1)/C=N/NC(=O)c1ccc2nc[nH]c2c1	-14.2%	8.0%	28.8%	-13.7%	-14.9%	?
Cc1ccccc1C(=O)Nc1nc2c(s1)CC(C(C)(C)C)CC2 (stereo not drawn)	-0.3%	.	-11.0%	.	-16.4%	-65.7*
Nc1nccc(SCc2ccc(Cl)cc2Cl)n1	-17.0%	.	-15.5%	-20.6%	-25.5%	-15.4
CC(C)c1ccc(S(=O)(=O)Nc2ccc3oc4c(c3c2)C(=O)CC(C)(C)C4)cc1	-15.0%	.	-11.6%	.	-11.5%	-7.6
COc1ccc(OCC(=O)Nc2ccc(C(=O)OCc3cc(=O)n4nc(C)sc4n3)cc2)cc1	-25.9%	.	10µM*	.	i	-28.4
Cc1cc(C)c(NC(=O)CN(C)CC(=O)Nc2cccc(S(=O)(=O)N(C)c3ccccc3)c2)c(C)c1	.	.	?	10µM*	.	?
Cc1ccccc1NC(NC(=O)c1cccs1)C(Cl)(Cl)Cl (stereo not drawn)	?	1.1%	-28.5%	4.2%	.	2.4
CC(C)NC(=O)CSc1nc(-c2cccs2)cc(-c2ccccc2)c1C#N	.	-1.3%	-7.2%	?	.	-4.2
O=C(O)CCCC(=O)Nc1ccccc1SCCS(=O)(=O)c1ccc(Cl)cc1	?	-3.1%	-22.3%	8.3%	20µM*	12.5
Oc1cccc2ccc(Nc3ccccn3)nc12	.	20.0%	0.0%	1.12µM*	.	-103.3*
SMILES	Vaccinia Venus	FBPA Giardia inh	FMDV antiviral	HCV inhibitor	Vaccinia mCherry	HCMV antiviral
COCc1cc(=O)[nH]c(Nc2nc3ccc(C)cc3o2)n1	?	-20.5%	?	?	.	-102.2*
CCN(CC)CCNC(=S)Nc1ccc2nc(N3CCN(CC)CC3)cc(C)c2c1	?	0.9%	-15.5%	?	?	?
Nc1c(C(=O)Nc2ccc(Cl)cc2)sc2nc3c(cc12)N1CCC3CC1	-29.1%	.	?	.	-25.0%	-86.1*
CN1CCN(c2cc(N3CCN(C(=O)c4ccco4)CC3)c3c4c(onc24)-c2ccccc2C3=O)CC1	.	-27.3%	?	?	.	.
COc1cccc(-c2ccc(NC(=O)C3CCCN(Cc4cnn(C(C)C)c4)C3)cc2)c1 (stereo not drawn)	?	5.2%	?	11.2µM*	-6.9%	-108.2*
CN(C)Cc1nc2ccccc2c(=O)n1Cc1nc(-c2cccc([N+](=O)[O-])c2)cs1	-15.2%	-4.6%	-24.9%	11.2µM*	-10.8%	44.0
Cn1c(=O)c2cc(NC(=O)NCc3ccc(F)cc3)ccc2n1C/C=C/c1ccccc1	-22.8%	.	19.6%	.	?	-62.9*
CO[C@]1(NC(=O)[C@H](C(=O)O)c2ccc(O)cc2)C(=O)N2C(C(=O)O)=C(CSc3nnnn3C)CO[C@H]21	.	-19.0%[21.7 µM]	.	.	.	.
COc1ccc(C2=Nc3ccccc3NC(=O)C2N(C(=O)c2ccnc3ccccc23)c2ccccc2)cc1 (stereo not drawn)	-9.3%	.	-15.2%	.	i	-81.6*
C/C(=N\NC(=O)c1ccccn1)c1ccc(Cl)cc1	-15.6%	-20.4%	23.0%	-10.1%	-9.8%	-16.6
COc1cc(CCC(=O)NCCc2ccc(F)cc2)cc(OC)c1OC	-12.3%	.	-11.0%	6.4%	-14.0%	-27.6
CCN(CC)S(=O)(=O)c1ccc(NC(=O)CNC2CCCCC2)cc1	.	?	-7.1%	0.3%	.	?
CC(=O)Nc1sc(N/N=C\c2ccccc2)nc1-c1cccs1	2.7%	-18.6%	40.6%	-2.4%	-15.3%	-4.2
O=C(COc1ccc(Br)cc1)Nc1ccc(NC(=O)c2ccccc2)cc1	-12.7%	-5.9%	39.7%	.	i	-68.5*
CN(C)CCCO[C@@H]1[C@H]2OC(C)(C)O[C@H]2O[C@@H]1[C@H](O)CO	-12.2%	.	-24.7%	13.2%	i	25.5
COc1cccc(/C=N/NC(N)=S)c1OCc1ccccc1Cl	?	-11.1%	?	?	?	-78.2*
CC1CCc2c(sc3nc(C4CC4)nc(N4CCN(C(=O)c5ccco5)CC4)c23)C1 (stereo not drawn)	?	.	25.1µM*	4.47µM*	14.1µM*	-85.8*
COc1cnc(-c2ccccn2)nc1Sc1ccc(Cl)cc1	.	4.4%	8.2%	?	.	-13.7
Cc1ccc(NC(=O)N2CCN(c3ccc(Cl)c(Cl)c3)CC2)cc1	-14.9%	.	?	.	-20.6%	-62.3*
COc1cc(OC)cc(C(=O)/C=C2\Sc3ccccc3N2C)c1	-5.0%	-12.7%	17.9%	6.1%	-12.0%	-39.7
CCN(CC)S(=O)(=O)c1ccc(/C=C/C(=O)Nc2ccc(F)cc2F)cc1	.	-0.7%	?	?	.	-68.6*
CC(C)CCNCC(O)CON=C1c2ccccc2-c2ccccc21 (stereo not drawn)	?	0.2%	-10.0%	8.91µM*	?	-72.1*
CCCCN(C(=O)c1ccc2c(c1)NC(=O)CS2)c1ccccc1	.	.	-19.1%	?	.	-100.3*
